Several values for one entry are separate records, joined by “and”; a condition that tells them apart may be missing. Identical values can stand only once. Compounds without any hit were thinned out: in the full panel of roughly 79,000, 15% have a hit. A structure can be active in one record and inactive in another. Activity calls are given as the source filed them. Rule as the data show it: active = growth inhibition above about 70%; inactive = the rest.
How the values were obtained:
[1] = NCI Yeast Anticancer Drug Screen. Data for the rad50 strain (AID 155);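 also: 0% = growth of vehicle-only cultures of the same strain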; conditions: S. cerevisiae rad50 strain growth inhibition, stronger effect = higher value
Outline: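 A DNA repair-deficient yeast mutant serves as the test organism; compound-induced growth inhibition is calculated against vehicle-treated cells.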

[2] = NCI Yeast Anticancer Drug Screen. Data for the mec2-1 strain (AID 157); conditions: S. cerevisiae mec2-1 strain, stronger effect = higher value
Outline: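 Each compound was tested on mec2-1 yeast, a strain altered in DNA damage repair or cell cycle control. Growth inhibition is reported relative to vehicle.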

[3] = NCI Yeast Anticancer Drug Screen. Data for the sgs1 mgt1 strain (AID 161);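 also: 0% = growth of cultures given vehicle only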; conditions: S. cerevisiae sgs1 mgt1 strain, stronger effect = higher value
Outline: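 Test agents were incubated with a DNA-repair-mutant yeast strain. Growth was then read and compared against vehicle-treated controls.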

[4] = NCI Yeast Anticancer Drug Screen. Data for the cln2 rad14 strain (AID 165);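 also: 0% = growth equal to vehicle treated cultures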; conditions: S. cerevisiae cln2 rad14 strain, stronger effect = higher value
Outline: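 Test compounds were added to cln2 rad14 yeast cultures; inhibition of growth was then determined by comparison with vehicle treatment.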

[5] = NCI Yeast Anticancer Drug Screen. Data for the bub3 strain (AID 167); conditions: S. cerevisiae bub3 mutant strain, stronger effect = higher value
Outline: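 Inhibition values come from growth of compound-treated mutant yeast normalised to vehicle-treated controls.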

[6] = NCI Yeast Anticancer Drug Screen. Data for the mlh1 rad18 strain (AID 175); conditions: S. cerevisiae mlh1 rad18 strain growth inhibition, stronger effect = higher value
Outline: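 Inhibition values reflect reduced growth of mutant yeast versus vehicle-treated controls following compound exposure; the mutations affect DNA damage repair.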

[7] = at 5.0 µM (retest, dose inferred, filed as 0.5)
[8] = at 50.0 µM (retest, dose inferred, filed as 5.0)

Row | Compound | growth inhibition [1, 7] | growth inhibition [1, 8] | growth inhibition ([1]; at 50.0 µM) | growth inhibition [2, 7] | growth inhibition [2, 8] | growth inhibition ([2]; at 50.0 µM) | growth inhibition [3, 7] | growth inhibition [3, 8] | growth inhibition ([3]; at 50.0 µM) | growth inhibition [4, 7] | growth inhibition [4, 8] | growth inhibition ([4]; at 50.0 µM) | growth inhibition [5, 7] | growth inhibition [5, 8] | growth inhibition ([5]; at 50.0 µM) | growth inhibition [6, 7] | growth inhibition [6, 8] | growth inhibition ([6]; at 50.0 µM)
1 | CC#C[P+](c1ccccc1)(c1ccccc1)c1ccccc1 | 98% (active) | 98% (active) | 91.2% (active) | 87% (active) | 87% (active) | 92.9% (active) | 90% (active) | 90% (active) | 92.8% (active) | 91% (active) | 91% (active) | 90.8% (active) | 86% (active) | 86% (active) | 90.2% (active) | 95% (active) | 95% (active) | 88.8% (active)
2 | N#C[S-].[Nd+3].c1ccc(-c2ccccn2)nc1.c1ccc(-c2ccccn2)nc1.c1ccc(-c2ccccn2)nc1 | 62% (inactive) | 99% (active) | 91.2% (active) | 40% (inactive) | 99% (active) | 94.1% (active) | 44% (inactive) | 99% (active) | 93.5% (active) | 33% (inactive) | 96% (active) | 92.5% (active) | 62% (inactive) | 100% (active) | 93% (active) | 51% (inactive) | 99% (active) | 92% (active)
3 | CC(C)COP(=O)(O)OCC(C)C.[Al] | -2% (inactive) | -11% (inactive) | 3.45% (inactive) | -4% (inactive) | -9% (inactive) | 16.6% (inactive) | -5% (inactive) | -4% (inactive) | 3.05% (inactive) | -1% (inactive) | 3% (inactive) | -12.1% (inactive) | 1% (inactive) | 31% (inactive) | -0.75% (inactive) | -2% (inactive) | -10% (inactive) | 18.2% (inactive)
4 | CCOP(=O)(OCC)/C(C#N)=C/c1cccc(C)c1 | 4% (inactive) | 53% (inactive) | 71.4% (active) | -14% (inactive) | 28% (inactive) | 58.3% (inactive) | -18% (inactive) | 42% (inactive) | 65.8% (inactive) | -17% (inactive) | 9% (inactive) | 35% (inactive) | -8% (inactive) | 52% (inactive) | 52.1% (inactive) | -37% (inactive) | 56% (inactive) | 66.3% (inactive)
5 | CN(C)C(=S)[S][Sb]([c]1ccccc1)[c]1ccccc1 | 97% (active) | 99% (active) | 70.6% (active) | 99% (active) | 99% (active) | 83.5% (active) | 93% (active) | 99% (active) | 90.3% (active) | 89% (active) | 97% (active) | 57.1% (inactive) | 98% (active) | 75% (active) | 98.3% (active) | 99% (active) | 99% (active) | 90.5% (active)
6 | Nc1cc(Cl)ccc1C(=O)c1ccccc1Cl | -1% (inactive) | 98% (active) | 98.8% (active) | -4% (inactive) | 99% (active) | 99% (active) | 2% (inactive) | 98% (active) | 98.8% (active) | -6% (inactive) | 98% (active) | 96.8% (active) | -9% (inactive) | 98% (active) | 98% (active) | -4% (inactive) | 99% (active) | 98.2% (active)
7 | CC1CCS(=O)(=O)CC1.[Cl][Hg][Cl] | 98% (active) | 99% (active) | 99.6% (active) | 99% (active) | 99% (active) | 99.6% (active) | 99% (active) | 99% (active) | 99.6% (active) | 99% (active) | 99% (active) | 99.3% (active) | 99% (active) | 99% (active) | 99.5% (active) | 99% (active) | 99% (active) | 99.5% (active)
8 | O=C([O][Hg][CH2]C1CC(O)CC([CH2][Hg][O]C(=O)c2ccccc2)O1)c1ccccc1 (configuration not stated) | 98% (active) | 98% (active) | 99% (active) | 98% (active) | 99% (active) | 99.2% (active) | 99% (active) | 99% (active) | 99.3% (active) | 96% (active) | 97% (active) | 97.4% (active) | 97% (active) | 99% (active) | 98.5% (active) | 99% (active) | 99% (active) | 98.6% (active)
9 | CC(=O)OC1CCC2(C)C(CCC3C4=CCC(C5=CC(=O)OC5)C4(C)CCC32)C1 (configuration not stated) | 3% (inactive) | -33% (inactive) | 82.8% (active) | -1% (inactive) | 14% (inactive) | 81.8% (active) | 5% (inactive) | 55% (inactive) | 91.3% (active) | 12% (inactive) | 11% (inactive) | 65.3% (inactive) | 0% (inactive) | 4% (inactive) | 67.5% (inactive) | 3% (inactive) | -8% (inactive) | 77.8% (active)
10 | COc1cccc2c1cc([N+](=O)[O-])c1c(C(=O)O)cc3c(c12)OCO3 | 35% (inactive) and 54% (inactive) | 95% (active) and 94% (active) | 87.8% (active) and 91% (active) | 4% (inactive) and 39% (inactive) | 83% (active) and 93% (active) | 85.7% (active) and 91.7% (active) | 22% (inactive) and 61% (inactive) | 94% (active) and 95% (active) | 88.3% (active) and 88.7% (active) | -11% (inactive) and 19% (inactive) | 62% (inactive) and 84% (active) | 84.4% (active) and 86.8% (active) | 18% (inactive) and 49% (inactive) | 78% (active) and 93% (active) | 89.8% (active) and 90.5% (active) | 25% (inactive) and 71% (active) | 90% (active) and 95% (active) | 88.7% (active) and 79.7% (active)
11 | CN(C)C(=[Se])[Se]C(=[Se])N(C)C | 95% (active) | 91% (active) | 95.8% (active) | 96% (active) | 93% (active) | 96% (active) | 93% (active) | 92% (active) | 95.5% (active) | 84% (active) | 90% (active) | 91% (active) | 93% (active) | 92% (active) | 95.8% (active) | 96% (active) | 91% (active) | 96.3% (active)
12 | ClC(C[n+]1ccccc1)c1ccccc1 (configuration not stated) | 8% (inactive) | 22% (inactive) | 71% (active) and -9.25% (inactive) | 3% (inactive) | 16% (inactive) | 34.2% (inactive) and -1.25% (inactive) | 10% (inactive) | 35% (inactive) | 64.4% (inactive) and -1.8% (inactive) | 4% (inactive) | 3% (inactive) | -2.5% (inactive) and 7.5% (inactive) | 1% (inactive) | 6% (inactive) | 26.4% (inactive) and 11.1% (inactive) | 10% (inactive) | 51% (inactive) | 60.6% (inactive) and 4.6% (inactive)
13 | O=P(Nc1ccccc1)(Oc1ccccc1)N1CCN(c2ccccc2)CC1 (configuration not stated) | 0% (inactive) | 97% (active) | 71.2% (active) | -29% (inactive) | 96% (active) | 80.7% (active) | -32% (inactive) | 97% (active) | 84.5% (active) | 22% (inactive) | 96% (active) | 85.9% (active) | 14% (inactive) | 96% (active) | 87.2% (active) | -1% (inactive) | 96% (active) | 86.5% (active)
14 | ClCCN(CCCl)B(N(CCCl)CCCl)N(CCCl)CCCl | -1% (inactive) | -6% (inactive) | 98.8% (active) | -23% (inactive) | 0% (inactive) | 99.3% (active) | -11% (inactive) | 10% (inactive) | 99.1% (active) | 0% (inactive) | -2% (inactive) | 99.2% (active) | 3% (inactive) | -6% (inactive) | 98.8% (active) | -13% (inactive) | -26% (inactive) | 99.3% (active)
